Holding throughout (set-up): species or system human, MV4-11 + K-562 + COLO205 + SK-N-BE2 + OVCAR-8
The test system of one assay is BMPR2. The conditions noted are these: read-out: apparent Kd; compound concentrations:100 nM and 1000 nM (sheet 'Samples'); n = 1.
The next assay has as its system JAK2. The following applies: read-out: apparent Kd; compound concentrations:100 nM and 1000 nM (sheet 'Samples'); n = 1.
The subject of a further assay is PRKX. The following applies: read-out: apparent Kd; compound concentrations:100 nM and 1000 nM (sheet 'Samples'); n = 1.
A further assay relates to ROCK2. The conditions noted are these: read-out: apparent Kd; compound concentrations:100 nM and 1000 nM (sheet 'Samples'); n = 1.
Another assay concerns AURKA. The following applies: read-out: apparent Kd; compound concentrations: 100 nM and 1000 nM (sheet 'Samples'), CATDS: 7.2956934491261893E-2; n = 1.
A further assay deals with AURKB. The conditions noted are these: read-out: apparent Kd, compound concentrations: 100 nM and 1000 nM (sheet 'Samples'), n = 1.
The subject of a further assay is EPHB6. The conditions noted are these: read-out: apparent Kd; compound concentrations: 100 nM and 1000 nM (sheet 'Samples'), CATDS: 7.4696774901665194E-2; n = 1.
The subject of another assay is FER. The following applies: read-out: apparent Kd; compound concentrations: 100 nM and 1000 nM (sheet 'Samples'), CATDS: 5.6438447882713398E-2; n = 1.
The test system of the next assay is FES. The following applies: read-out: apparent Kd; compound concentrations: 100 nM and 1000 nM (sheet 'Samples'), CATDS: 5.2113476135959902E-2; n = 1.
The next assay relates to FLT3. The conditions noted are these: read-out: apparent Kd, compound concentrations: 100 nM and 1000 nM (sheet 'Samples'), n = 1.
A further assay concerns FLT4. The following applies: read-out: apparent Kd; compound concentrations: 100 nM and 1000 nM (sheet 'Samples'), CATDS: 0.232544079130999; n = 1.
In another assay the test system is IRAK3. The conditions noted are these: read-out: apparent Kd; compound concentrations: 100 nM and 1000 nM (sheet 'Samples'), CATDS: 5.7923631136655801E-2; n = 1.
The next assay concerns MET. The conditions noted are these: read-out: apparent Kd; compound concentrations: 100 nM and 1000 nM (sheet 'Samples'), CATDS: 6.0904662121703403E-2; n = 1.
The test system of the next assay is MST1R. The following applies: read-out: apparent Kd; compound concentrations: 100 nM and 1000 nM (sheet 'Samples'), CATDS: 5.5385881905980802E-2; n = 1.
A further assay concerns PDGFRB. The conditions noted are these: read-out: apparent Kd, compound concentrations: 100 nM and 1000 nM (sheet 'Samples'), n = 1.
Another assay deals with PLK4. The conditions noted are these: read-out: apparent Kd; compound concentrations: 100 nM and 1000 nM (sheet 'Samples'), CATDS: 9.5800604648041798E-2; n = 1.
The subject of a further assay is TNK1. The conditions noted are these: read-out: apparent Kd; compound concentrations: 100 nM and 1000 nM (sheet 'Samples'), CATDS: 0.119940011708452; n = 1.
A further assay concerns BMP2K. The conditions noted are these: read-out: apparent Kd; compound concentrations: 100 nM and 1000 nM (sheet 'Samples'), CATDS: 0.25599665936716798; n = 1.
The test system of another assay is FN3KRP. The following applies: read-out: apparent Kd; compound concentrations: 100 nM and 1000 nM (sheet 'Samples'), CATDS: 0.244187637168161; n = 1.
The test system of a further assay is MAP3K5. The following applies: read-out: apparent Kd; compound concentrations: 100 nM and 1000 nM (sheet 'Samples'), CATDS: 0.21983206185326901; n = 1.
The test system of another assay is PDXK. The conditions noted are these: read-out: apparent Kd; compound concentrations: 100 nM and 1000 nM (sheet 'Samples'), CATDS: 0.28989199258806803; n = 1.
The next assay relates to EGFR. The conditions noted are these: read-out: apparent Kd; compound concentrations: 100 nM and 1000 nM (sheet 'Samples'), CATDS: 9.4589689461148804E-2; n = 1.
The test system of a further assay is EIF2AK1. The following applies: read-out: apparent Kd; compound concentrations: 100 nM and 1000 nM (sheet 'Samples'), CATDS: 0.14381895647439999; n = 1.
The next assay deals with LIMK1. The following applies: read-out: apparent Kd; compound concentrations: 100 nM and 1000 nM (sheet 'Samples'), CATDS: 8.0890535197294403E-2; n = 1.
The next assay deals with LIMK2. The following applies: read-out: apparent Kd; compound concentrations: 100 nM and 1000 nM (sheet 'Samples'), CATDS: 0.109376912936183; n = 1.
The test system of another assay is NNT. The following applies: read-out: apparent Kd; compound concentrations: 100 nM and 1000 nM (sheet 'Samples'), CATDS: 8.6496378870903501E-2; n = 1.
The next assay relates to TESK2. The following applies: read-out: apparent Kd; compound concentrations: 100 nM and 1000 nM (sheet 'Samples'), CATDS: 9.3788253526120594E-2; n = 1.
In a further assay the test system is AXL. The following applies: read-out: apparent Kd; compound concentrations:100 nM and 1000 nM (sheet 'Samples'); n = 1.
In another assay the test system is ERBB3. The conditions noted are these: read-out: apparent Kd; compound concentrations:100 nM and 1000 nM (sheet 'Samples'); n = 1.
The test system of another assay is MAP3K1. The following applies: read-out: apparent Kd; compound concentrations:100 nM and 1000 nM (sheet 'Samples'); n = 1.
In a further assay the test system is RET. The following applies: read-out: apparent Kd; compound concentrations:100 nM and 1000 nM (sheet 'Samples'); n = 1.
A further assay deals with ZAK. The conditions noted are these: read-out: apparent Kd; compound concentrations:100 nM and 1000 nM (sheet 'Samples'); n = 1.

Molecules are shown by their SMILES. Like-named read-outs stand apart in the source and are kept apart here.

With `CC1=C(C(=O)Nc2ccc3[nH]ncc3c2)C(c2ccc3ccccc3c2)CC(=O)N1` (centres unmarked) [GSK270822A], the potency estimated from few doses with BMPR2 was 2.08 µM; in the assay on JAK2, 0.754 µM; with PRKX it was 1.63 µM; in the assay on ROCK2 it was 0.0679 µM.
`CN(c1ccc(NC(=O)Nc2c(Cl)cccc2Cl)cc1)c1ccnc(Nc2cccc(CS(C)(=O)=O)c2)n1` [GW809897X]: the potency estimated from few doses was 0.449 µM in the assay on AURKA; 0.271 µM with AURKB (CATDS: 8.8518013228777503E-2); 0.421 µM with EPHB6; 1.01 µM in the assay on FER; 1.4 µM with FES; 0.00304 µM in the assay on FLT3 (CATDS: 0.75020516601315201). Moreover, the potency estimated from few doses was 0.0316 µM in the assay on FLT4; 0.921 µM with IRAK3; 0.774 µM in the assay on MET; 1.09 µM in the assay on MST1R; 0.979 µM with PDGFRB (CATDS: 5.6967263110053901E-2); 0.224 µM with PLK4. Besides, the potency estimated from few doses with TNK1 was 0.134 µM.
Regarding `c1ccc(-c2ccnc3[nH]ccc23)cc1` [SB-693578], the potency estimated from few doses in the assay on BMP2K is 1.68 µM; with FN3KRP, 1.85 µM; in the assay on MAP3K5 it was 2.33 µM; with PDXK it was 1.33 µM.
Regarding `Nc1ncnc2scc(-c3ccc(NC(=O)Cc4cc(F)ccc4F)cc3)c12.O=C(O)C(F)(F)F` [SB-731254-M], the potency estimated from few doses in the assay on AURKB (CATDS: 0.15442610034884699) is 0.399 µM; in the assay with EGFR it was 1.18 µM; with EIF2AK1, 0.457 µM; in the assay with FLT3 (CATDS: 0.410073684021382), 0.0852 µM; in the assay on LIMK1, 1.91 µM; in the assay with LIMK2, 0.817 µM. Besides, the potency estimated from few doses in the assay with NNT is 1.53 µM; in the assay on PDGFRB (CATDS: 9.2318331607570206E-2) it was 1.26 µM; in the assay with TESK2 it was 1.21 µM.
In the case of `Cl.O=C(Nc1ccc(Oc2ccc3[nH]c(NC(=O)c4ccco4)nc3c2)cc1)Nc1cc(C(F)(F)F)ccc1F` [GW683134A_KCGS], the potency estimated from few doses was 1.64 µM with AXL; 1.13 µM in the assay on ERBB3; 2 µM in the assay on MAP3K1; 0.498 µM in the assay with RET; 2.15 µM with ZAK.

The values above are taken from publication PMC11062922 (Nature Chemical Biology, 2023).
